Experimental data as given in the supplement of paper PMC4466140.

Tests used:
Assay in all cases: SPOT peptide array binding signal intensity (averaged, normalized) (arbitrary units (background-subtracted, floor 0; scale differs between SH3 domains)); higher = stronger binding of the SH3 domain to the peptide
CaNbp2 = target: CaNbp2
Experimental: (§1)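 GST-tagged SH3 domains from S. cerevisiae (Sc), A. gossypii (Ag), C. albicans (Ca) and S. pombe (Sp) were incubated at 10 ug/ml overnight at 4 C on cellulose SPOT membranes carrying 292 synthetic 15-mer peptides mined from the S. cerevisiae proteome (cysteines replaced by serines). Binding was detected with anti-GST antibody, HRP secondary and chemiluminescence, quantified with Genespotter, and reported as normalized spot intensities averaged over biological replicates.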

CaRvs167 = target: CaRvs167
Experimental: as §1

CaRvs167-3 = target: CaRvs167-3
Experimental: as §1

CaSho1 = target: CaSho1
Experimental: as §1

CaSla1-D1-D2 = target: CaSla1-D1-D2
Experimental: as §1

CaSla1-D3 = target: CaSla1-D3
Experimental: as §1

ScAbp1 = target: ScAbp1
Experimental: as §1

ScBbc1 = target: ScBbc1
Experimental: as §1

ScBem1-D1 = target: ScBem1-D1
Experimental: as §1

ScBzz1-D1 = target: ScBzz1-D1
Experimental: as §1

ScBzz1-D2 = target: ScBzz1-D2
Experimental: as §1

ScCyk3 = target: ScCyk3
Experimental: as §1

ScFus1 = target: ScFus1
Experimental: as §1

ScHof1 = target: ScHof1
Experimental: as §1

ScHse1 = target: ScHse1
Experimental: as §1

ScLsb1 = target: ScLsb1
Experimental: as §1

ScLsb2 = target: ScLsb2
Experimental: as §1

ScLsb3 = target: ScLsb3
Experimental: as §1

ScLsb4 = target: ScLsb4
Experimental: as §1

ScMyo3 = target: ScMyo3
Experimental: as §1

ScMyo5 = target: ScMyo5
Experimental: as §1

ScNbp2 = target: ScNbp2
Experimental: as §1

ScPex13 = target: ScPex13
Experimental: as §1

ScRvs167 = target: ScRvs167
Experimental: as §1

ScSho1 = target: ScSho1
Experimental: as §1

ScSla1-D1-D2 = target: ScSla1-D1-D2
Experimental: as §1

ScSla1-D3 = target: ScSla1-D3
Experimental: as §1

SpAbp1-D1 = target: SpAbp1-D1
Experimental: as §1

SpBbc1 = target: SpBbc1
Experimental: as §1

SpBzz1-D1 = target: SpBzz1-D1
Experimental: as §1

SpBzz1-D2 = target: SpBzz1-D2
Experimental: as §1

SpCyk3 = target: SpCyk3
Experimental: as §1

SpHof1 = target: SpHof1
Experimental: as §1

SpHof1-2 = target: SpHof1-2
Experimental: as §1

SpHof1-3 = target: SpHof1-3
Experimental: as §1

SpHse1 = target: SpHse1
Experimental: as §1

SpLsb1 = target: SpLsb1
Experimental: as §1

SpLsb4 = target: SpLsb4
Experimental: as §1

SpMyo1 = target: SpMyo1
Experimental: as §1

SpNbp2 = target: SpNbp2
Experimental: as §1

SpPex13 = target: SpPex13
Experimental: as §1

SpRvs167 = target: SpRvs167
Experimental: as §1

SpSla1-D1-D2 = target: SpSla1-D1-D2
Experimental: as §1

SpSla1-D3 = target: SpSla1-D3
Experimental: as §1

AgAbp1 = target: AgAbp1
Experimental: as §1

AgBbc1 = target: AgBbc1
Experimental: as §1

AgBem1-D1 = target: AgBem1-D1
Experimental: as §1

AgBzz1-D1 = target: AgBzz1-D1
Experimental: as §1

AgBzz1-D2 = target: AgBzz1-D2
Experimental: as §1

AgCyk3 = target: AgCyk3
Experimental: as §1

AgFus1 = target: AgFus1
Experimental: as §1

AgHof1 = target: AgHof1
Experimental: as §1

AgHse1 = target: AgHse1
Experimental: as §1

AgLsb1 = target: AgLsb1
Experimental: as §1

AgLsb4 = target: AgLsb4
Experimental: as §1

AgMyo5 = target: AgMyo5
Experimental: as §1

AgNbp2 = target: AgNbp2
Experimental: as §1

AgRvs167 = target: AgRvs167
Experimental: as §1

AgSho1 = target: AgSho1
Experimental: as §1

AgSla1-D1-D2 = target: AgSla1-D1-D2
Experimental: as §1

AgSla1-D3 = target: AgSla1-D3
Experimental: as §1

CaAbp1-D1 = target: CaAbp1-D1
Experimental: as §1

CaAbp1-D2 = target: CaAbp1-D2
Experimental: as §1

CaBbc1 = target: CaBbc1
Experimental: as §1

CaBem1-D1 = target: CaBem1-D1
Experimental: as §1

CaBzz1-D1 = target: CaBzz1-D1
Experimental: as §1

CaBzz1-D2 = target: CaBzz1-D2
Experimental: as §1

CaCyk3 = target: CaCyk3
Experimental: as §1

CaFus1 = target: CaFus1
Experimental: as §1

CaHof1 = target: CaHof1
Experimental: as §1

CaHse1 = target: CaHse1
Experimental: as §1

CaLsb1 = target: CaLsb1
Experimental: as §1

CaLsb4 = target: CaLsb4
Experimental: as §1

CaMyo5 = target: CaMyo5
Experimental: as §1

B1: unnamed (peptide)
chain: NHSRSLFSLPGNQQS
CaNbp2
  SPOT peptide array binding signal intensity: 358
CaRvs167
  SPOT peptide array binding signal intensity: 54.7
CaRvs167-3
  SPOT peptide array binding signal intensity: 70.5
CaSho1
  SPOT peptide array binding signal intensity: 838
CaSla1-D1-D2
  SPOT peptide array binding signal intensity: 25.5
CaSla1-D3
  SPOT peptide array binding signal intensity: 23.8
ScAbp1
  SPOT peptide array binding signal intensity: 48
ScBbc1
  SPOT peptide array binding signal intensity: 0.75
ScBem1-D1
  SPOT peptide array binding signal intensity: 6.5
ScBzz1-D1
  SPOT peptide array binding signal intensity: 10
ScBzz1-D2
  SPOT peptide array binding signal intensity: 10.5
ScCyk3
  SPOT peptide array binding signal intensity: 29.5
ScFus1
  SPOT peptide array binding signal intensity: 595
ScHof1
  SPOT peptide array binding signal intensity: 3.5
ScHse1
  SPOT peptide array binding signal intensity: 2940
ScLsb1
  SPOT peptide array binding signal intensity: 2.75
ScLsb2
  SPOT peptide array binding signal intensity: 7
ScLsb3
  SPOT peptide array binding signal intensity: 4
ScLsb4
  SPOT peptide array binding signal intensity: ≤ 0
ScMyo3
  SPOT peptide array binding signal intensity: 29.5
ScMyo5
  SPOT peptide array binding signal intensity: 67.2
ScNbp2
  SPOT peptide array binding signal intensity: 104
ScPex13
  SPOT peptide array binding signal intensity: ≤ 0
ScRvs167
  SPOT peptide array binding signal intensity: 17
ScSho1
  SPOT peptide array binding signal intensity: 1120
ScSla1-D1-D2
  SPOT peptide array binding signal intensity: 90.5
ScSla1-D3
  SPOT peptide array binding signal intensity: 2.25
SpAbp1-D1
  SPOT peptide array binding signal intensity: 196
SpBbc1
  SPOT peptide array binding signal intensity: 5.5
SpBzz1-D1
  SPOT peptide array binding signal intensity: 28
SpBzz1-D2
  SPOT peptide array binding signal intensity: 2.5
SpCyk3
  SPOT peptide array binding signal intensity: ≤ 0
SpHof1
  SPOT peptide array binding signal intensity: 176
SpHof1-2
  SPOT peptide array binding signal intensity: 10.8
SpHof1-3
  SPOT peptide array binding signal intensity: 992
SpHse1
  SPOT peptide array binding signal intensity: 1960
SpLsb1
  SPOT peptide array binding signal intensity: 27.5
SpLsb4
  SPOT peptide array binding signal intensity: 20
SpMyo1
  SPOT peptide array binding signal intensity: 72.5
SpNbp2
  SPOT peptide array binding signal intensity: 125
SpPex13
  SPOT peptide array binding signal intensity: 7
SpRvs167
  SPOT peptide array binding signal intensity: 75
SpSla1-D1-D2
  SPOT peptide array binding signal intensity: 3
SpSla1-D3
  SPOT peptide array binding signal intensity: 13.5

B2: unnamed (peptide)
chain: LYKRKPILLPDPKPL
AgAbp1
  SPOT peptide array binding signal intensity: 30.5
AgBbc1
  SPOT peptide array binding signal intensity: ≤ 0
AgBem1-D1
  SPOT peptide array binding signal intensity: ≤ 0
AgBzz1-D1
  SPOT peptide array binding signal intensity: 44
AgBzz1-D2
  SPOT peptide array binding signal intensity: 70
AgCyk3
  SPOT peptide array binding signal intensity: ≤ 0
AgFus1
  SPOT peptide array binding signal intensity: ≤ 0
AgHof1
  SPOT peptide array binding signal intensity: 11
AgHse1
  SPOT peptide array binding signal intensity: 93
AgLsb1
  SPOT peptide array binding signal intensity: 208
AgLsb4
  SPOT peptide array binding signal intensity: 1.5
AgMyo5
  SPOT peptide array binding signal intensity: ≤ 0
AgNbp2
  SPOT peptide array binding signal intensity: 4.5
AgRvs167
  SPOT peptide array binding signal intensity: ≤ 0
AgSho1
  SPOT peptide array binding signal intensity: ≤ 0
AgSla1-D1-D2
  SPOT peptide array binding signal intensity: 29
AgSla1-D3
  SPOT peptide array binding signal intensity: 9
CaAbp1-D1
  SPOT peptide array binding signal intensity: 292
CaAbp1-D2
  SPOT peptide array binding signal intensity: 140
CaBbc1
  SPOT peptide array binding signal intensity: 16.5
CaBem1-D1
  SPOT peptide array binding signal intensity: ≤ 0
CaBzz1-D1
  SPOT peptide array binding signal intensity: 150
CaBzz1-D2
  SPOT peptide array binding signal intensity: 40.8
CaCyk3
  SPOT peptide array binding signal intensity: 4
CaFus1
  SPOT peptide array binding signal intensity: 39
CaHof1
  SPOT peptide array binding signal intensity: 0.75
CaHse1
  SPOT peptide array binding signal intensity: ≤ 0
CaLsb1
  SPOT peptide array binding signal intensity: 228
CaLsb4
  SPOT peptide array binding signal intensity: ≤ 0
CaMyo5
  SPOT peptide array binding signal intensity: ≤ 0
CaNbp2
  SPOT peptide array binding signal intensity: 33
CaRvs167
  SPOT peptide array binding signal intensity: 7.67
CaRvs167-3
  SPOT peptide array binding signal intensity: 1.75
CaSho1
  SPOT peptide array binding signal intensity: ≤ 0
CaSla1-D1-D2
  SPOT peptide array binding signal intensity: 50
CaSla1-D3
  SPOT peptide array binding signal intensity: ≤ 0
ScAbp1
  SPOT peptide array binding signal intensity: 38
ScBbc1
  SPOT peptide array binding signal intensity: 2
ScBem1-D1
  SPOT peptide array binding signal intensity: 3
ScBzz1-D1
  SPOT peptide array binding signal intensity: 20.5
ScBzz1-D2
  SPOT peptide array binding signal intensity: 15.5
ScCyk3
  SPOT peptide array binding signal intensity: ≤ 0
ScFus1
  SPOT peptide array binding signal intensity: ≤ 0
ScHof1
  SPOT peptide array binding signal intensity: ≤ 0
ScHse1
  SPOT peptide array binding signal intensity: 267
ScLsb1
  SPOT peptide array binding signal intensity: 162
ScLsb2
  SPOT peptide array binding signal intensity: 838
ScLsb3
  SPOT peptide array binding signal intensity: 7
ScLsb4
  SPOT peptide array binding signal intensity: ≤ 0
ScMyo3
  SPOT peptide array binding signal intensity: ≤ 0
ScMyo5
  SPOT peptide array binding signal intensity: 0.5
ScNbp2
  SPOT peptide array binding signal intensity: 14.5
ScPex13
  SPOT peptide array binding signal intensity: ≤ 0
ScRvs167
  SPOT peptide array binding signal intensity: 16.7
ScSho1
  SPOT peptide array binding signal intensity: 62.5
ScSla1-D1-D2
  SPOT peptide array binding signal intensity: 135
ScSla1-D3
  SPOT peptide array binding signal intensity: 5
SpAbp1-D1
  SPOT peptide array binding signal intensity: 29
SpBbc1
  SPOT peptide array binding signal intensity: ≤ 0
SpBzz1-D1
  SPOT peptide array binding signal intensity: 188
SpBzz1-D2
  SPOT peptide array binding signal intensity: 0.5
SpCyk3
  SPOT peptide array binding signal intensity: ≤ 0
SpHof1
  SPOT peptide array binding signal intensity: 6.25
SpHof1-2
  SPOT peptide array binding signal intensity: 7.5
SpHof1-3
  SPOT peptide array binding signal intensity: 83
SpHse1
  SPOT peptide array binding signal intensity: 4
SpLsb1
  SPOT peptide array binding signal intensity: 19.8
SpLsb4
  SPOT peptide array binding signal intensity: ≤ 0
SpMyo1
  SPOT peptide array binding signal intensity: ≤ 0
SpNbp2
  SPOT peptide array binding signal intensity: 5.5
SpPex13
  SPOT peptide array binding signal intensity: ≤ 0
SpRvs167
  SPOT peptide array binding signal intensity: 12.3
SpSla1-D1-D2
  SPOT peptide array binding signal intensity: ≤ 0
SpSla1-D3
  SPOT peptide array binding signal intensity: ≤ 0
